According to ChEMBL document CHEMBL3988442, “University of Dundee, Small-Polar-MMV Screening Library” (2021):
Out of some 48,000 compounds screened, about 13,000 (27%) showed an effect of 50% or more. This is one part of the list.

Each compound was assayed on Wolbachia pipientis (assay: Anti-Wolbachia Cell-Based Screen). Conditions: 5 µM.
Type: functional
Set-up: scale not given: in the data most compounds retested in dose-response had high values

| SMILES | Percent Effect |
| --- | --- |
| CC(C)NC(=O)[C@H]1C[C@@H]2[C@@H](C1)OCCN2Cc1ccco1.O=C(O)C(F)(F)F | 1.513% |
| Cc1cc(F)ccc1S(=O)(=O)NCc1[nH]ncc1Br | 19.22% |
| c1csc(N2CCN(Cc3nnnn3C3CC3)CC2)n1 | -36.32% |
| CN(Cc1cccc(F)c1)C(=O)CN1CCCCC1Cn1cncn1 (stereo unspecified) | -4.656% |
| COc1ncccc1C(=O)N1CC(c2nc(-c3cccs3)no2)C1 | 5.63% |
| c1cc(CNCC2CNc3ccnn3C2)cc(N2CCCCC2)n1 (stereo unspecified) | 12.93% |
| COCC(=O)N1CCC2(CCCN(Cc3ccc(Cl)cc3)CC2)CC1 | -3.814% |
| COc1ccc(-c2nc(C(=O)NCC3CCOC3)cs2)cc1OC (stereo unspecified) | 119.6% |
| COCC(=O)N1CC[C@@H]2CN(Cc3cccc(Cl)c3)S(=O)(=O)[C@@H]2CC1 | -12.94% |
| O=C(Nc1ccc(S(=O)(=O)Nc2ccccc2)cc1)N1CCCC1 | 10.15% |
| CCCS(=O)(=O)N1CCC(n2nc(-c3cc(C)oc3C)ccc2=O)CC1 | 123.5% |
| CO[C@H]1CO[C@@]2(CCCN(C(=O)N3CCCC3)C2)C1 | 89.24% |
| CC(C)Cn1c2c(ccc1=O)CC(N)CC2 (stereo unspecified) | -23.17% |
| CS(=O)(=O)N1C[C@H]2CN(CC3CC3)C(=O)[C@H]2C1 | 101.9% |
| CC(C)C(=O)N1CCN(S(C)(=O)=O)CC2(CC(=O)N(C)C2)C1 (stereo unspecified) | 4.406% |
| CC(C)Cn1ncc2cc(C(=O)N(C)CCc3ccccc3)cnc21 | 7.152% |
| COc1cccc(CN(C)C(=O)CN2CCN(c3nccn3C)CC2)c1 | 6.217% |
| CN1CCN(c2ccc(NS(=O)(=O)c3ccc(Cl)s3)cc2C(=O)O)CC1 | 118.1% |
| CCNC(=O)CN(Cc1ccoc1)C1CCCCC1 | -9.878% |
| Cc1nc(C2CCCN2C(=O)c2cc3c(s2)CCCC3)no1 (stereo unspecified) | -3.152% |
| Cc1ccc2c(c1)SCC(=O)N2Cc1noc(C2CCCO2)n1 (stereo unspecified) | 109.6% |
| CSc1cc2c(cc1NC(=O)N(C)Cc1cnn(C)c1)OCCO2 | -6.777% |

| SMILES | Percent Effect |
| --- | --- |
| CN(C)C(=O)COC[C@]12COC[C@H]1CN(CC1CCC1)C2.O=C(O)C(F)(F)F | -8.978% |
| O=C(c1cccc(Cl)c1)C1CCCN(c2nnc(C3CCC3)o2)C1 (stereo unspecified) | -5.901% |
| Cc1cccc2c1nc(CCO)n2-c1ccc(N)nc1 | -17.09% |
| COc1ccccc1OCc1nc(C(C)C)no1 | -14.46% |
| Cc1ncsc1C(=O)N1CC(C)Sc2ccccc21 (stereo unspecified) | 0.6302% |
| CC1c2ncc(COCC3CCOCC3)n2CCN1C(=O)c1ccoc1 (stereo unspecified) | 2.746% |
| COc1ccc(CN2CCOC(CCc3ccnc(N)c3)C2)cc1 (stereo unspecified) | 124.3% |
| Cc1ccc(C(=O)N2CCSCC2)cc1N1CCNC1=O | -1.525% |
| Cc1nc(-c2cccc(C(=O)O)c2)c[nH]1 | 12.51% |
| O=C(NCC(O)c1ccc(F)cc1)C1CCN(C2CCCCC2)CC1 (stereo unspecified) | 4.274% |
| CN1CCN(C(=O)N2CCCC2)Cc2cccnc21 | -1.039% |
| CC(=O)N1CCCC2(CN(Cc3ccc(C)s3)CCO2)C1.O=C(O)C(F)(F)F (stereo unspecified) | 0.2205% |
| COc1ccc(-c2nccn2CC(O)CN2CCCC2)c(F)c1 (stereo unspecified) | 5.429% |
| CN1Cc2nc[nH]c2C[C@H]1C(=O)NC1CCCCC1 | 0.3029% |
| Cc1nc(C)n(CC2CCCN(Cc3ncc(C(C)(C)C)o3)C2)n1 (stereo unspecified) | 87.18% |
| COCc1ccc(C(=O)N2CCCN(Cc3cscn3)CC2)cc1 | 110% |
| O=C(Cc1cccc(F)c1)NCCNCc1cccnc1 | 96.05% |
| CC(C)NC(=O)[C@@H]1CCO[C@@H]2CCN(c3ncccn3)C[C@H]21 | -20.97% |
| Cc1ccc(N[C@@H]2CN(Cc3cc(C)on3)C[C@@H]3CCCO[C@@H]32)nn1.O=C(O)C(F)(F)F.O=C(O)C(F)(F)F | 92.65% |
| Cc1ncsc1CN1C[C@@H](OCC2CC2)[C@H]2OCCC[C@H]21 | -10.25% |
| CN(CC(F)(F)F)C(=O)CNC(=O)Cc1ccccc1O | -0.134% |
| COc1ccccc1OC1CCN(C(=O)CCCN2CCOCC2)CC1 | 10.26% |

| SMILES | Percent Effect |
| --- | --- |
| CN(C)CCO[C@H]1CN(Cc2ccc3c(c2)OCO3)[C@@H]2COC[C@H]12.O=C(O)C(F)(F)F.O=C(O)C(F)(F)F | -6.328% |
| O=C(O)c1cc(-c2ccn(CC3CC3)n2)n2ccccc12 | 0.5352% |
| O=C(NCc1nncn1C1CC1)C1(c2cccc(F)c2)CCOCC1 | 0.3927% |
| CSCCC(NC(=O)c1ccc2ccccc2n1)C(=O)NC1CC1 (stereo unspecified) | 3.734% |
| CCN(Cc1ncc(C(C)(C)C)o1)Cc1ccccc1C | -27.71% |
| CC(C)COC(C)C(=O)NCc1ccc(Cn2ccnc2)cc1 (stereo unspecified) | 0.5486% |
| CC(C)c1nc2c(n1C)CCN(CC(=O)NCc1ccccn1)C2 | -5.66% |
| N#Cc1ccc(SCCC(=O)Nc2ccc(CC(N)=O)cc2)cc1 | -23.76% |
| CCOCC1c2c(ncn2C)CCN1C(=O)c1cscn1 (stereo unspecified) | 99.42% |
| O=C(NCc1cccnc1)C1=NOC2(CCN(S(=O)(=O)C3CC3)C2)C1 (stereo unspecified) | -5.335% |
| NC(=O)N1CCCC(C(=O)NCc2noc(Cc3ccccc3)n2)C1 (stereo unspecified) | 9.14% |
| Cc1ccc2nc(C)c(C)c(C(=O)N3CCN(c4nccs4)CC3)c2c1 | -13.27% |
| Cc1ccsc1C(=O)N1CC2CC1(C(=O)NCC1CC1)C2 | -19.62% |
| CN(CCS(=O)(=O)c1cc(Cl)ccc1Cl)CC(=O)Nc1cccc(F)c1 | -24.13% |
| CCc1n[nH]c(C(=O)NCCn2ccc(C)n2)c1C | 161.5% |
| CN(Cc1ccc(F)cc1F)CC(C)(CO)CO | -8.016% |
| CN(Cc1ccc(Br)s1)Cn1nc(-c2ccc(F)cc2)oc1=O | 11.33% |
| COCCOc1ccnc(-c2noc([C@@H]3CCCN3CC(C)(C)C)n2)c1 | 20.74% |
| COc1ccc2c(c1)CC(NCc1cccc(NC(C)=O)c1)CC2 (stereo unspecified) | 5.004% |
| O=C(NCc1cccnc1)N1CCc2ncnc(NC3CC3)c2CC1.O=C(O)C(F)(F)F | 96.91% |
| COc1cc(CNC(=O)C(C)SC)cc(Br)c1OC (stereo unspecified) | 11.13% |
| Cc1cnn(CC2CCCN2CCCc2nc3ccccc3o2)c1 (stereo unspecified) | 11.07% |
